GLP1R ag: agonists of human GLP-1 receptor. P43220. HEK293 GLP-1R CRE-luciferase, luminescence, 4-6 h; cells express a hypersensitive GLP-1R form. Potency, µM (series often up to 45.6 µM), without a hit: at the top dose activation, usual class: activators. actives 0.007% (n = 380,000); also: % of control where 0% means no effect
Gal4-VP16 FLuc: Gal4-VP16 reporter inhibition counter-screen | Potency, µM (top dose mostly 53.6 µM), without a hit: at the highest dose activity, negative = inhibition, actives largely listed as inhibitors | actives 3.5% (n = 310,000) | Drosophila S2 Gal4-VP16 UAS-luciferase, luminescence, 20 h;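 also: Gal4-VP16 expression switched on by copper sulfate through the metallothionein promoter; % is scaled to controls: 0 for no effect and ±100 for the full control effect; nearly all actives have a fitted effect of over 50% in size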
HEK293 tox: cytotoxicity in counter-screen for GLP-1R inverse agonists; Potency, µM (series often up to 38.3 µM), for inactives: at the highest dose activity change, negative = inhibition, hits mostly inhibitors; actives 0.13% (n = 410,000); HEK293 cAMP-luciferase reporter cells, luminescence, 24 h;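 also: loss of luciferase light is scored as toxicity; % is scaled to controls: 0 for no effect and ±100 for the full control effect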
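MLSMR compounds, 24 hr on cells at 37 deg C/5% CO2; luminescence after luciferase reagent (12 min RT). Inhibition counted as the undesired cytotoxic outcome.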
GLP-1R inv ag: acts as inverse agonist at human GLP-1 receptor; HEK293 GLP-1R CRE-luciferase, luminescence, 24 h; GLP-1R form is constitutively active; actives 1.6% (n = 410,000); Potency, µM (top dose mostly 38.3 µM), for the others: top-dose activity change, negative = inhibition, actives largely listed as inhibitors; AID 624417; P43220; also: % is scaled to controls: 0 for no effect and ±100 for the full control effect; nearly all actives have a fitted effect of over 55% in size
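HEK293 cells stably co-expressing constitutively active GLP-1R and a cAMP-responsive luciferase reporter were seeded in DMEM with 10% Nu serum, given compounds after 12 h, and incubated 24 h at 37 deg C. Luminescence was then read.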
RORg inh: inhibitors of mouse ROR gamma transcriptional activity | P51450 | Drosophila S2 Gal4-RORgamma UAS-luciferase reporter, 20 h | Potency, µM (doses to about 53.6 µM), for inactives: at the highest dose activity change, negative = inhibition, most hits filed as inhibitors | actives 5.4% (n = 310,000); also: % is scaled to controls: 0 for no effect and ±100 for the full control effect; nearly all actives have a fitted effect of over 60% in size
Target sequence (P51450 whole entry, looked up, the tested form may be a part): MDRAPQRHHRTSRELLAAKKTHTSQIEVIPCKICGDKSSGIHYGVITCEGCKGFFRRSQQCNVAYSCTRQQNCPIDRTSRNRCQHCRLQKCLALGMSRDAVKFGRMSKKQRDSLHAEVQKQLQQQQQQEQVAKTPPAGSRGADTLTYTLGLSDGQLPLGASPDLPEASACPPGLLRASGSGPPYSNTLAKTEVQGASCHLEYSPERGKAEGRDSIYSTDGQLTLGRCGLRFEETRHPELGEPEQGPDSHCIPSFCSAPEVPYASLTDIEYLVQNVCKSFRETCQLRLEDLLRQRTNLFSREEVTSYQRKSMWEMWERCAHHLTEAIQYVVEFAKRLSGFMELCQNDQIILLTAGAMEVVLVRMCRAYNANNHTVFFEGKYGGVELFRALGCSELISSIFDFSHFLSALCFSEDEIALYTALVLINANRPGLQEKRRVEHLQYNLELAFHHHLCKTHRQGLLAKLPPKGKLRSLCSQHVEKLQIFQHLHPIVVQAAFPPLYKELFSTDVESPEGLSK
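Luminescence from a UAS-regulated Photinus luciferase reporter in stably transfected Drosophila Schneider cells is measured; decreased signal marks ROR gamma inhibition. Fusion expression is induced by 700 uM copper sulfate for 20 hr.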
Active calls of the source: *; ? = inconclusive; . = no result given; ! = not active in a repeat; [ ] = dose if it differs, or a comment. A selection: hits, their analogues and other compounds. The true share with any hit is near 5.9%. Calls follow the shape of the dose curve; as a rule, active = well fitted curve in the direction sought with a large enough effect; inconclusive = small, poorly fitted or top-dose-only effect, or another doubt; inactive = no such curve, though single readings can be large; an effect the other way counts as inactive or inconclusive. Potency is read from the fitted curve at half-maximal effect.

SMILES | GLP1R ag | Gal4-VP16 FLuc | HEK293 tox | GLP-1R inv ag | RORg inh
CC1(C)CN(c2ccccc2)N(C(=O)c2ccc(C#N)cc2)C1=O | -3.0% | 5.3% | -17.9% | 3.16µM* | -13.2%
COCCn1c(SCC(=O)Nc2cc(C)on2)nc2ccccc2c1=O | -2.3% | . | -9.1% | 0.6% | .
CCN(c1ccccc1)S(=O)(=O)c1ccc(NC(=S)NC(=O)c2ccc(Br)o2)cc1 | -17.1% | 15.8µM* | -8.3% | ? | 4.47µM*
C/C(CCN1CCCc2nc(C)c(C)cc21)=N\O[C@@H](C)c1cn([C@H](CO)Cc2ccccc2)nn1 | . | -0.1%[10 µM] | . | . | -0.5%[10 µM]
CC(=O)OCC(=O)[C@@]1(O)CCC2C3CCC4=CC(=O)CC[C@]4(C)C3=CC[C@@]21C (stereo not given in full) | -5.7% | . | . | . | .
Cc1cccc(CNc2ccnc(-c3ccccc3Cl)n2)c1 | . | -8.2% | . | . | 41.1%
CO[C@H]1C[C@@H]2CC[C@@H](C)[C@@](O)(O2)C(=O)C(=O)N2CCCC[C@H]2C(=O)O[C@H]([C@H](C)C[C@@H]2CC[C@@H](OC(=O)C(C)(CO)CO)[C@H](OC)C2)CC(=O)[C@H](C)/C=C(\C)[C@@H](O)[C@@H](OC)C(=O)[C@H](C)C[C@H](C)/C=C/C=C/C=C/1C | -3.7% | -10.0% | . | . | 3.6%
Cc1cccc(NC(=O)c2c(N)sc3c2CCC(C)C3)c1 (stereo not given) | . | . | 1.1% | 10.7% | .
COc1ccccc1-c1c(C)[nH]n2c(=O)c(Cc3ccccc3)c(C)nc12 | -6.8% | 11.2µM* | -3.7% | -11.0% | 14.1µM*
CSc1ncc(Cl)c(C(=O)N(C)c2ccccc2)n1 | . | . | 1.4% | 5.8% | .
CCCCCCCCCCCCCCCC(=O)O[C@@H]1CC(C)=C(\C=C/C(C)=C\C=C/C(C)=C\C=C\C=C(C)\C=C\C=C(C)\C=C\C2=C(C)C[C@@H](OC(=O)CCCCCCCCCCCCCCC)CC2(C)C)C(C)(C)C1 | -7.8% | . | . | . | .
CCCCC(=O)Nc1ccc(N2CCCC2)cc1 | -1.0% | . | -7.5% | 0.0% | .
Cc1c(C(C)C)c(=O)n(-c2ccc(S(=O)(=O)NC3CCCCC3)cc2)n1C | 7.7% | 11.2µM* | -8.6% | ? | ?
O=C1NC(=S)N(C(=O)c2ccc(F)cc2)/C1=C/c1cccnc1 | -2.3% | 1.5% | -10.5% | 8.7% | -10.7%
CCCCC/C=C\C/C=C\C/C=C\C/C=C\CCCCCC(=O)NC(C)C(=O)O (stereo not given) | . | -0.3% | . | . | -29.3%
N#C/C(=C\c1cn(Cc2ccc(F)cc2)c2ccccc12)C(=O)NCc1ccco1 | -2.3% | 11.2µM* | 329.8% | -22.5% | ?
CNC(=O)c1cc(C(=O)c2ccc(Cl)cc2)c[nH]1 | 30.2% | -4.9% | -4.6% | 39.7% | 27.9%
O=[N+]([O-])c1ccc(NNS(=O)(=O)c2cc(Cl)ccc2Cl)nc1 | -5.0% | ? | -16.4% | -1.8% | 12.6µM*
O=C(Nc1ccc(S(=O)(=O)N2CCOCC2)cc1)c1ccc([N+](=O)[O-])o1 | 5.5% | ? | -10.9% | 81.5% | -11.2%
O=C(N/N=C/c1ccccc1F)C(=O)N1CCCCCC1 | 5.6% | -16.3% | -3.9% | 8.2% | -1.6%
CCc1ccc(C2c3c(oc4ccc(C)cc4c3=O)C(=O)N2c2nc(C)c(C)s2)cc1 (stereo not given) | . | . | 0.3% | -1.1% | .
COc1cccc(-n2c(SCc3ccc(F)cc3)nc3c([nH]c4ccccc43)c2=O)c1 | 3.6% | . | -15.3% | 8.91µM* | .
Cc1ccc(C(C)C)c(OCc2ccc(C(=O)N/N=C/c3ccc(O)cc3O)cc2)c1 | -3.3% | 7.08µM* | -2.3% | 15.9% | 6.31µM*
CCOc1ccc(Br)cc1C(=O)N/N=C/c1c[nH]c2ccccc12 | 5.2% | -6.6% | -23.6% | -28.5% | 3.3%
O=C(C1CC1)N(CCc1ccccc1)Cc1nc2ccccc2c(=O)[nH]1 | 0.6% | -27.5% | -15.3% | -12.5% | ?
SMILES | GLP1R ag | Gal4-VP16 FLuc | HEK293 tox | GLP-1R inv ag | RORg inh
Cc1ccc(S(=O)(=O)NCCC2(C(C)C)CCOC(C)(C)C2)cc1 (stereo not given) | 1.0% | -1.5% | -3.1% | ? | 0.6%
COc1ccc(Cl)cc1NC(=O)CN(C)C(=O)c1ccc(C)s1 | 14.6% | . | -9.2% | 5.62µM* | .
CSc1nsc(SCC(=O)Nc2ccccc2)n1 | 3.7% | -16.9% | -7.0% | -25.5% | 25.2%
CCOc1ccc(NC(=S)N2CCC(C(O)(c3ccccc3)c3ccccc3)CC2)cc1 | -32.3% | ? | 25.2% | ? | 12.6µM*
c1ccc2c(c1)CCCN2c1nc(N2CCOCC2)nc(N2CCOCC2)n1 | 11.8% | -0.6% | -0.8% | ? | 1.2%
CN1CCN(c2ccccc2NC(=O)c2ccc(-c3ccc(Cl)c(Cl)c3)o2)CC1 | 0.7% | -0.9% | 3.4% | -4.5% | 23.2%
Cc1ccc(C(=O)Nc2nc(COc3ccccc3)cs2)s1 | 5.2% | -14.8% | ? | -0.9% | 10µM*
CSc1nnc(NC(=O)c2nc(S(=O)(=O)Cc3cccc(C)c3)ncc2Cl)s1 | -5.2% | 17.8µM* | -0.6% | ? | ?
O=S(=O)(NCC(Nc1ccc(Cl)cc1)c1ccccc1)c1ccc(Cl)cc1 (stereo not given) | -53.7% | ? | 2.5% | ? | ?
[C-]#[N+]/C(C#N)=C\c1cc(C(C)(C)C)c(O)c(C(C)(C)C)c1 | . | 8.91µM* | . | . | 0.199µM*
O=C(Nc1nc2ccccc2[nH]1)c1ccc(OC(F)F)cc1 | 9.4% | ? | -7.7% | ? | 5.62µM*
COc1ccc(C/C(C)=N/NC(=S)Nc2ccccc2)cc1 | -3.2% | ? | ? | ? | 20µM*
Cc1cccc(N2CCN(C(=O)C3CCN(S(=O)(=O)c4ccc5c(c4)oc(=O)n5C)CC3)CC2)c1C | -0.3% | . | -5.0% | ? | .
Cc1c(N=Nc2c(-c3ccc([N+](=O)[O-])cc3)[nH]n(C(N)=S)c2=O)cccc1[N+](=O)[O-] | -0.6% | ? | ? | ? | 0.708µM*
Cc1c(N=C2SCC(=O)N2/N=C\c2ccc(Br)cc2)c(=O)n(-c2ccccc2)n1C | -0.2% | -5.5% | 13.8% | 8.91µM* | 36.5%
Cc1ccccc1-c1noc(-c2ccccc2OCC(=O)Nc2cccc([N+](=O)[O-])c2)n1 | . | . | 4.2% | 0.4% | .
C/C(=N\NC(=O)c1ccccc1)c1ccc2c(c1)OCO2 | -7.5% | ? | 0.0% | 1.2% | 20.1%
Fc1ccc(NC(=S)NCc2ccccn2)cc1 | -9.7% | ? | -19.7% | 9.7% | 10µM*
CNC(=S)N/N=C/C1=CCC2CC1C2(C)C (stereo not given) | 5.9% | 2.51µM* | ? | ? | 1.26µM*
Cn1c(=O)n(C)c2cc(NC(=O)CCl)ccc21 | -9.5% | ? | ? | ? | 11.2µM*
CCCCC/C=C\C=C\C(O)CCCCCCCC(=O)O (stereo not given) | . | -0.3% | . | . | 10.3%
C/C(=N\NC(=O)c1ccc(F)cc1)c1ccccn1 | 0.1% | 0.398µM* | -27.1% | 1.12µM* | 0.251µM*
CCNC(=S)N/N=C/c1ccc(OCc2ccc(C(=O)OC)cc2)cc1 | -0.2% | ? | -20.2% | -7.4% | 3.16µM*
COc1ccc(CN(CCC(C)C)S(=O)(=O)c2ccccc2Br)cc1 | 0.6% | . | 19.1% | 11.2µM* | .

High-throughput results from PubChem.
